Laboratory results from the supplement of paper PMC9177965.

What was measured:
[1] = test system: HT29 RNF43 G659fs (RNF43 659mut, CRISPR-edited); assay: cell viability activity relative to DMSO (negative = inhibition); higher = more viable cells (less growth inhibition); conditions: 5 µM; 96 h
Protocol: (§1)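 Broad Repurposing Library primary screen at a single dose of 5 uM. HT29 sg-Ctrl and HT29 RNF43 G659fs CRISPR-edited isogenic cells were seeded at 2500 cells/well in 384-well plates in duplicate and treated for 96 h. Viability was read by CellTiter-Glo and reported as % activity relative to DMSO, with MG132 as the positive control (negative = growth inhibition).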

[2] = test system: HT29 sg-Ctrl (RNF43 wildtype); assay: as above; conditions: 5 µM; 96 h
Protocol: as §1

## CCCCCCCCCCCC[N+](C)(C)CCOc1ccccc1
[1]
  cell viability activity: -84.4%
[2]
  cell viability activity: -91.5%

## CC(C)C[C@@H](C=O)NC(=O)[C@H](CC(C)C)NC(=O)[C@H](CC(C)C)NC(=O)OCc1ccccc1
[1]
  cell viability activity: -96.9%
[2]
  cell viability activity: -96.2%

## CCCCCCCC[N+](C)(C)Cc1ccccc1
[1]
  cell viability activity: -22.5%
[2]
  cell viability activity: -16.8%

## C=C1C(=O)CC2CC3OC3(C)CCC3OC3(C)C[C@H](OC(C)=O)C1C2(C)C (some centres undefined)
[1]
  cell viability activity: -28.6%
[2]
  cell viability activity: -25.5%

## c1ccc(CNc2nc(NCc3ccccc3)c3ccccc3n2)cc1
[1]
  cell viability activity: -22%
[2]
  cell viability activity: -41%

## COc1cc2c(Oc3ccc(NC(=O)C4(C(=O)Nc5ccc(F)cc5)CC4)cc3F)ccnc2cc1OCCCN1CCOCC1
[1]
  cell viability activity: -92.2%
[2]
  cell viability activity: -37.8%

## COc1ccc(-c2ccc3c(N4CCOC[C@@H]4C)nc(N4CCOC[C@@H]4C)nc3n2)cc1CO
[1]
  cell viability activity: -71.9%
[2]
  cell viability activity: -55.9%

## C/C(=C\c1csc(C)n1)[C@@H]1C[C@@H]2O[C@]2(C)CCC[C@H](C)[C@H](O)[C@@H](C)C(=O)C(C)(C)[C@@H](O)CC(=O)N1
[1]
  cell viability activity: -42.8%
[2]
  cell viability activity: -38.1%

## Nc1nc(=S)c2ncn([C@@H]3O[C@H](CO)[C@@H](O)[C@H]3O)c2[nH]1
[1]
  cell viability activity: -80.3%
[2]
  cell viability activity: -76.6%

## CCOC(=O)CCNc1cc(N2CCc3ccccc3CC2)nc(-c2ccccn2)n1
[1]
  cell viability activity: -82.7%
[2]
  cell viability activity: -27.5%

## CC(C)[C@H]1c2ccc(F)cc2CC[C@@]1(CCN(C)CCCc1nc2ccccc2[nH]1)OC(=O)C1CC1
[1]
  cell viability activity: -90%
[2]
  cell viability activity: -90.4%

## FC(F)(F)Oc1ccc2nc(-c3ccc(OCCOCCOc4ccc(-c5nc6ccc(OC(F)(F)F)cc6[nH]5)nc4)cn3)[nH]c2c1
[1]
  cell viability activity: -37.9%
[2]
  cell viability activity: -16%
